Consider 123 compounds from paper PMC9574860, “Chemical Toolkit for PARK7: Potent, Selective, and High-Throughput” (Journal of Medicinal Chemistry, 2022).

Among all 7,900 compounds or so, about 400 (5.1%) showed an effect of 50% or more. The full list was thinned out, with strong results kept by preference.

Chain of Parkinson's disease protein 7 (PARK7/DJ1) (Q99497 whole entry, looked up, the tested form may be a part): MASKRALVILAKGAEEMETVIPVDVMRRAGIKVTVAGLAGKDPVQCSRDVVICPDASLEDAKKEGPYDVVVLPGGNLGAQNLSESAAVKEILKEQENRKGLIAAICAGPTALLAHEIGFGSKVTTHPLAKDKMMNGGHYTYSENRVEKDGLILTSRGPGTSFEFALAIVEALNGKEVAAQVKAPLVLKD

For this experiment, the target named is Parkinson's disease protein 7 (PARK7/DJ1) (human, UniProt Q99497). In words: primary screen, percent inhibition; read as competition with a fluorescent probe by fluorescence polarization; higher = more effect of the substance. Particulars: 100 µM. Summed up:
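Fluorescence-polarization probe displacement (JYQ-107, 20 nM final, 2 h) after 2 h preincubation of PARK7 (0.2 μM final) with each fragment at 100 μM final. Read-out ex/em 480/520 nm; remaining activity derived from FP signal loss relative to reference controls.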
For the compound `O=C(CCl)N1CCN(C(=O)c2cccs2)CC1`, the Inhibition % amounted to 40.3%. Regarding `CC(c1ccsc1)N1CCN(c2ccc(C#N)nc2)CC1` (stereo not drawn), the Inhibition % is 7.22%. Regarding `COC1CCN(c2nc(C#N)ccc2C)CC1`, the Inhibition % is reported as 71.3%.

In the case of `O=[N+]([O-])c1ccc(C(F)(F)F)c(S(=O)(=O)F)c1`, the Inhibition % came out at 102%. Under `CC1(C)OB(c2cccc(CN3CCOCC3)c2)OC1(C)C.Cl` stands 25.8%. Take `O=C(O)CC1OB(O)c2ccccc21` (stereo not drawn): the Inhibition % turned out to be 0.686%. Under `Cc1coc(B2OC(C)(C)C(C)(C)O2)c1` stands 4.69%.

On to `CS(=O)(=O)OCC1CCCNC1=O` (stereo not drawn), for which the Inhibition % is 7.7%. The same measure for `N#CC(=Cc1ccc(N)cc1)C(N)=O`: 8.09%; for `CC1(C(=O)Nc2cccc(S(=O)(=O)F)c2)CCCC1`: 97.7%; for `Cc1ccc2ccccc2c1B(O)O`: 0.986%. Under `C=CC(=O)N(C)CC(=O)Nc1cc(C)on1` stands 7.52%. Regarding `C=CC(=O)N1CCC(CCC#N)CC1`, the Inhibition % came out at 8.36%. Consider `Cc1ccc(C=CS(=O)(=O)Nc2cnn(CCO)c2)cc1`, for which the Inhibition % came to 14.7%. The same measure for `O=C(CCl)N(Cc1ccccc1)c1ccccc1`: 10.7%; for `C=CCn1c(C)cc(C(=O)CCl)c1C`: 58.7%; for `CC1CC(N2CC=C(c3ccc(F)cc3)CC2)C(=O)O1` (stereo not drawn): 5.18%. Under `C=CC(=O)NC1(c2ccc(C(F)(F)F)cc2)CC1` stands 6.09%. Regarding `Cc1occc1-c1nnc(SC2CCOC2=O)n1C` (stereo not drawn), the Inhibition % was 12.4%. Turning to `Cc1nn(C)c(Cl)c1C=CC(=O)N1CCC(N)C1.Cl` (stereo not drawn), the Inhibition % is given as 17.1%. Under `Cc1noc(C2CCN(Cc3cc(C#N)n(C)c3)C2)n1` (stereo not drawn) stands 6.79%; under `Cc1nc(C#N)[nH]c1C`, 3.54%.

`CS(=O)(=O)n1cnc2ccccc21`: the Inhibition % is 11.4%. In the case of `COc1cc(OC)c(C(=O)CCl)c(OC)c1`, the Inhibition % is 5.2%.

Consider `C=CC(=O)NCc1cccc(C(=O)NC(C)(C)C)c1`, for which the Inhibition % is 9.53%.

As to `CC1(C)OB(c2ccc(N)c(F)c2)OC1(C)C`, the Inhibition % came to 1.59%. With `COc1ccc(Cl)cc1NC(=O)CCl`, the Inhibition % worked out at 14.9%. The same measure for `Nc1ccc(S(=O)(=O)F)c(F)c1`: 12.3%; for `C=CC(=O)Nc1ccc2c(c1)COC2`: 11.5%. Turning to `CN(CC1COc2ccccc2O1)C(=O)CCl` (stereo not drawn), the Inhibition % was 96.7%. The same measure for `CC1CC(N2CCC(O)CC2)C(=O)O1` (stereo not drawn): 5.67%; for `O=C(N[C@H]1CC[C@@H](CS(=O)(=O)F)C1)c1cccs1` (racemic): 96.8%. The same measure for `Cl.O=S(=O)(F)CC1CCCNC1` (stereo not drawn): 7.49%. Under `CN(Cc1ccccc1Cl)C(=O)n1ccnc1` stands 2.68%; under `O=C(CCl)Nc1ccc(S(=O)(=O)N2CCCCC2)cc1`, 92.7%. For the compound `COc1cc(C)c(C)cc1S(=O)(=O)n1cnc(C)c1`, the Inhibition % was determined as 6.69%.

Regarding `CN(Cc1ccc(Cl)c(Cl)c1)C(=O)CCl`, the Inhibition % was 43.3%.

Turning to `N#Cc1cccnc1S`, the Inhibition % is on record as 11.9%. Under `CN(CCN1C(=O)CCC1=O)Cc1nc2c(s1)CCCC2` stands 9.47%; under `C=CC(=O)NCCc1nc2c(C)cccc2o1`, 9.51%; under `N#Cc1nc(N2CC(CF)C2)ccc1Cl`, 3.54%.

Regarding `O=C(CCl)NCC#Cc1ccccc1`, the Inhibition % is 1.08%. The same measure for `C=CC(=O)NCCc1noc(-c2ccccn2)n1`: 11%; for `O=C(CCl)N1CCN(c2ccccc2[N+](=O)[O-])CC1`: 80.7%. Under `N#Cc1ccnc(C(F)(F)F)c1` stands 14.9%; under `N#Cc1ccc(C(=O)CCl)cc1`, 18.8%. As to `CC1(C)OB(c2ccc(S(=O)(=O)NCCO)cc2)OC1(C)C`, the Inhibition % was determined as 4.41%. Under `CCc1nc(C#N)cc(NC2CSC2)n1` stands -3.02%; under `O=C(CCl)NNC(=O)c1ccccc1`, -3.2%. With `CC1c2cccn2CCN1C(=O)n1ccnc1` (stereo not drawn), the Inhibition % was 22%.

For the compound `CC1CC(Sc2ncnc3ccccc23)C(=O)O1` (stereo not drawn), the Inhibition % came to 4.79%.

For the compound `Cc1ccc(NC(=O)CCl)cc1Br`, the Inhibition % came to 75%. The same measure for `C#CCN(c1cnc(C#N)cn1)C1CCCC1`: 1.73%; for `C#CC(=O)Nc1ccc(CC(=O)O)cc1`: 0.397%. Under `Cc1cc(C(=O)Cn2cnc(C#N)n2)c(C)n1C` stands 18.2%; under `O=C(CN1CCSC1=O)Nc1cn[nH]c1`, 11.7%. `O=c1c2ccccc2ncn1CCS(=O)(=O)F`: the Inhibition % amounted to 14.1%. In the case of `CC(=O)NCCc1cc(C(=O)CCl)ccc1F`, the Inhibition % was 83.3%.

As for `O=C(CCl)c1ccc(F)c(F)c1`, the Inhibition % is on record as 22.1%. For `C=CC(=O)NCCN(C)C1CCCCC1`, the Inhibition % turned out to be 10.8%. The same measure for `CC1CC(Sc2cnccn2)C(=O)O1` (stereo not drawn): 48.8%; for `Cc1ccc(C=CS(=O)(=O)Nc2ccnn2C(C)C)cc1`: 13%; for `C=CC(=O)N1CCOCC1c1cccn1C` (stereo not drawn): 7.42%. Under `CC(=O)Nc1ccc(NC2SC(=O)NC2=O)cc1` (stereo not drawn) stands 66.6%; under `O=S(=O)(F)c1ccc(-c2cn(Cc3cc(C4CC4)no3)nn2)cc1`, 3.46%; under `O=C(O)c1cc(S(=O)(=O)F)ccc1Cl`, 7.95%. Under `C=CC(=O)Nc1ccccn1` stands 3.17%; under `Cc1cc(NS(=O)(=O)c2ccc(S(=O)(=O)F)cc2)c[nH]c1=O`, 92.6%. On to `CC(CC#N)Sc1ccccc1NC(=O)CCl` (stereo not drawn), for which the Inhibition % amounted to 10.5%. Under `O=C(CCl)N1CCN(c2ccc([N+](=O)[O-])cc2)CC1` stands 7.53%. With `Cc1cc(B2OC(C)(C)C(C)(C)O2)sn1`, the Inhibition % is 0.986%. Regarding `O=C(CCl)Nc1ccc([N+](=O)[O-])cc1`, the Inhibition % worked out at 32.8%. For the compound `Cc1nn(C)c(Cl)c1C=CC(=O)N1CCNC(C)C1.Cl` (stereo not drawn), the Inhibition % is 11%. As to `CC(=O)N1c2ccc(C(=O)CCl)cc2CC1C` (stereo not drawn), the Inhibition % amounted to 5.96%. Under `C=CC(=O)Nc1cccc(C(F)(F)F)c1` stands 9.31%; under `O=C(CCl)C1CCCN1C(=O)C(F)(F)F` (stereo not drawn), 80.8%. For `O=S(=O)(F)CCSc1nnc2ccccn12`, the Inhibition % was 53.9%.

As to `O=S(=O)(F)c1ccc(C(F)(F)F)cn1`, the Inhibition % is given as 6.36%. For the compound `O=C(O)Cc1ccccc1CS`, the Inhibition % turned out to be 89.6%. Under `Cc1cc(C(=O)CCl)c(C)n1CC(N)=O` stands 4.29%; under `O=C(CCl)Nc1ccccc1S(=O)(=O)C(F)F`, 6.1%. Take `Cc1ccc(S(=O)(=O)F)cc1C(=O)O`: the Inhibition % came out at 87.9%. On to `CNC(=O)CNS(=O)(=O)C=Cc1ccccc1`, for which the Inhibition % is listed as 6.07%. As for `N#CC(=Cc1ccncc1)C(=O)Nc1cccc(Cl)c1`, the Inhibition % came out at 10.5%. Under `O=C(CCl)c1ccc2[nH]c(=O)[nH]c2c1` stands 63.2%; under `O=C(Cc1ccc(S(=O)(=O)F)cc1)Nc1ccccc1Cl`, 12.8%; under `C=CC(=O)N1CCOCC2(CC2)C1`, 33.9%. On to `C=CC(=O)NCC1CCN(c2ccncc2)CC1`, for which the Inhibition % amounted to 15.3%. Under `O=C(CCl)C1CCC(F)(F)CC1` stands 96.8%. Take `CN(Cc1cccc(Cl)c1)C(=O)CCl`: the Inhibition % came to 49.6%. The same measure for `N#Cc1ccc(Cl)cn1`: 8.27%; for `N#Cc1ccc(N2CCCC(C(N)=O)C2)cn1` (stereo not drawn): 6.47%; for `C=CC(=O)N1CCNC(=O)C1`: 11.3%. Take `O=C(CCl)Nc1ccc2c(c1)OCCCO2`: the Inhibition % came out at 57.7%.

In the case of `Cc1cc(C=C(C#N)C(N)=O)c(C)n1Cc1ccco1`, the Inhibition % is 7.44%.

In the case of `CC1(C(=O)Nc2cccc(S(=O)(=O)F)c2)CCOCC1`, the Inhibition % was 83.4%. As for `Cn1cc(NS(=O)(=O)C=Cc2ccccc2Cl)cn1`, the Inhibition % was determined as 28.6%. Under `CC(=O)NCCc1ccc(C(=O)CCl)cc1F` stands 81.3%; under `C=CS(=O)(=O)c1ccccc1`, 9.43%; under `COc1ccc(OC)c(C(=O)CCl)c1`, 11.8%. On to `Cc1nc2c(C(=O)Nc3cccc(S(=O)(=O)F)c3)cccc2o1`, for which the Inhibition % was 43.6%. `Cc1cc(C=C(C#N)C(N)=O)c(C)n1C1CC1`: the Inhibition % was found to be 2.13%.

Take `CC1CCCN(C(=O)C=Cc2cnc3ccccc3n2)C1` (stereo not drawn): the Inhibition % came out at 9.42%. Under `O=C(CCl)Nc1ccccc1C(F)(F)F` stands 11.7%; under `O=C(c1cccs1)N1CCC(CS(=O)(=O)F)CC1`, 35.6%; under `N#CSc1ccc(NC(=O)CCl)c(F)c1`, 72%. Under `CC1(C)OB(c2ccc(C3CCC(=O)N3)cc2)OC1(C)C` (stereo not drawn) stands 6.79%. Under `N#Cc1cnc(OCC(F)(F)F)cn1` stands 4.9%. Turning to `CC1(C)OB(c2cc(CN3CCCC3)ccc2F)OC1(C)C`, the Inhibition % turned out to be 3.85%. The same measure for `Cc1nc(C(C)(C)C)nc(S)c1C(=O)O`: 1.97%; for `O=C(CCl)Nc1ccc(F)c(Cl)c1`: 21.3%; for `NC(=O)c1csc(C(=O)CCl)c1`: 101%. `Cc1ccnc(NS(=O)(=O)c2ccc(S(=O)(=O)F)cc2)n1`: the Inhibition % is 36.3%. The same measure for `CC1(C)OB(c2cccc(OCCN3CCCCC3)c2)OC1(C)C`: -0.0143%; for `Cn1ncc(C(=O)O)c1C#N`: 13.7%; for `CN(Cc1ccc(Cl)cc1)C(=O)CCl`: 48.5%. The same measure for `COC(=O)c1ccccc1CS(=O)(=O)F`: 7.86%. As to `COc1ccc(C(=O)CCl)cc1`, the Inhibition % is reported as 3.52%. Turning to `CC(C)Cc1ccc(C(C)NC(=O)CCl)cc1` (stereo not drawn), the Inhibition % was found to be 9.76%. With `O=C(CCl)Nc1ccccc1Oc1ccccc1`, the Inhibition % is 6.38%.

`C=CC(=O)Nc1cn(C)nc1C1CC1`: the Inhibition % came out at 10%. For the compound `Cc1ccc(C#N)nc1N1CCCOC(C)C1` (stereo not drawn), the Inhibition % came to 42.8%. Under `N#CC1(CC2CO2)CCC1` (stereo not drawn) stands 3.78%.
